Here are results for 29 molecules from the supplement of paper PMC13380429.

In the experiment the test system is Vero E6 infected with SARS-CoV-2. As to the kind of experiment: SARS-CoV-2 infection rate relative to infected DMSO; higher = more infection, active = 60 or less. To be noted: 24 h.
Consider `Cc1ccc(-c2c(-c3nn(C)c4ncnc(N5CC[C@H](N6CCCCC6)C5)c34)cnn2C)cc1` (10 µM), for which the SARS-CoV-2 infection rate was 100% (inactive).
The result for `CCOC(=O)[C@H](CCc1ccccc1)N[C@H]1CCc2ccccc2N(CC(=O)O)C1=O` [benazepril] (10 µM) reads 90.5% (inactive); that for `CN(C)C/C=C/C(=O)Nc1cc2c(Nc3ccc(F)c(Cl)c3)ncnc2cc1O[C@H]1CCOC1` [afatinib] (0.833333 µM), 114% (inactive); that for `COc1ccc2cc(C(C)C(=O)Oc3ccc(C(N)=S)cc3)ccc2c1` (centres undefined) (10 µM), 97% (inactive).
Regarding `NS(=O)(=O)NCc1csc2ccccc12` (10 µM), the SARS-CoV-2 infection rate is 87.5% (inactive).
The result for `CC(=O)c1ccc2c(c1)[C@H](NC(=O)c1ccc(F)c(Cl)c1)[C@H](O)C(C)(C)O2` [tonabersat] (10 µM) reads 94.5% (inactive); that for `C[N+]1(C)CCc2cc3c(cc2[C@H]1[C@@H]1OC(=O)c2c1ccc1c2OCO1)OCO3` [bicuculline-methochloride-(-)] (10 µM), 110% (inactive); that for `Nn1cnc2cc3ccccc3cc2c1=O` [centazolone] (10 µM), 116% (inactive).
The result for `CC(C)(C)[C@]1(O)CCN2C[C@H]3c4ccccc4CCc4cccc(c43)[C@@H]2C1` [butaclamol] (10 µM) reads 101% (inactive); that for `O=C(O)Cc1ccc(CCNS(=O)(=O)c2ccc(Cl)cc2)cc1` [daltroban] (10 µM), 97.5% (inactive); that for `N#C/C(=C\c1ccc(O)c(O)c1)C(=O)OCCc1cccs1` (10 µM), 108% (inactive).
The result for `O=C(/C=C/N1C[C@H]2C[C@@H]1CN2c1ccccn1)c1ccccc1O` (10 µM) reads 116% (inactive); that for `CCOC(=O)/C=C(C)/C=C/C=C(C)/C=C/c1c(C)cc(OC)c(C)c1C` [etretinate] (10 µM), 92.5% (inactive).
For `C=CCN1CC[C@]23c4c5ccc(O)c4O[C@H]2[C@@H](OCCOCCOCCOCCOCCOCCOCCOC)CC[C@@]3(O)[C@H]1C5` [naloxegol] (10 µM), the SARS-CoV-2 infection rate was 92% (inactive).
For the molecule `NC(=O)c1ccc(-c2nc(-c3ccccn3)c(-c3ccc4c(c3)OCO4)[nH]2)cc1` (10 µM), the SARS-CoV-2 infection rate is 109% (inactive).
Under `CN1CCN(CC(=O)N2c3ccccc3C(=O)Nc3cccnc32)CC1` [pirenzepine] (10 µM) stands 108% (inactive); under `O=C([O-])c1ccccn1.O=C([O-])c1ccccn1.O=C([O-])c1ccccn1.[Cr+3]` [chromium-picolinate] (10 µM), 112% (inactive).
Under `N#C[C@@H]1CCCN1C(=O)CNC12CC3CC(CC(O)(C3)C1)C2` [vildagliptin] (10 µM) stands 91% (inactive).
In the case of `CC1(C)C(=O)N(c2ccc(C#N)c(C(F)(F)F)c2)C(=O)N1CCCCO` (10 µM), the SARS-CoV-2 infection rate was 100% (inactive).
Under `OC[C@@H](O)[C@@H](O[C@@H]1O[C@H](CO)[C@H](O)[C@H](O)[C@H]1O)[C@H](O)[C@@H](O)CO` (10 µM) stands 111% (inactive).
Under `CCCCCCCCCCCCCCCCCC(=O)OCC(O)CO` (centres undefined) [monostearin] (10 µM) stands 108% (inactive); under `COc1cc2nc(N3CCN(C(=O)COc4c(OC)cccc4C(C)C)CC3)nc(N)c2cc1OC` (10 µM), 92.5% (inactive).
Under `CNC[C@@H]1CC[C@@H](N)[C@@H](O[C@H]2[C@H](O)[C@@H](O[C@H]3OC[C@](C)(O)[C@H](NC)[C@H]3O)[C@H](N)C[C@@H]2N)O1` [micronomicin] (10 µM) stands 96% (inactive); under `CCOC(=O)[C@H](Cc1ccc([N+](=O)[O-])cc1)NC(=O)c1ccccc1` (10 µM), 84.5% (inactive); under `Cc1cccc(/C=C/c2ccccc2)n1` (10 µM), 98% (inactive).
In the case of `CC[C@H](C)[C@@H]1NC(=O)[C@H](Cc2ccc(OC)cc2)NC(=O)CCCSC[C@@H](C(=O)N2CCC[C@H]2C(=O)N[C@@H](CC(C)C)C(=O)NCC(N)=O)NC(=O)[C@H](CC(N)=O)NC(=O)[C@H](CCC(N)=O)NC1=O` [carbetocin] (10 µM), the SARS-CoV-2 infection rate is 118% (inactive).
For the molecule `NC1=N[C@@]2(c3cc(NC(=O)c4ccc(F)cn4)ccc3F)COC[C@H]2CS1` (10 µM), the SARS-CoV-2 infection rate was 116% (inactive).
The result for `c1ccc2[nH]c(-c3cscn3)nc2c1` [tiabendazole] (10 µM) reads 111% (inactive); that for `CC(=O)N1CCN(c2ccc(OC[C@@H]3CO[C@@](Cn4ccnc4)(c4ccc(Cl)cc4Cl)O3)cc2)CC1` (racemic) [ketoconazole] (10 µM), 108% (inactive).
